According to PubChem BioAssay AID1566 (Sanford-Burnham Center for Chemical Genomics, 2009):
Hit rate of the full screen: of about 290,000 compounds, about 1,800 (0.62%) were called active. Cut-off read from the data, not from the text of the source: active = inhibition above about 50%; inactive = the rest. The list comes from a sample in which actives are over-represented; it also holds similar structures and randomly drawn compounds.

Assay: NOD2 signaling inhibitors, cell-based, luminescence, uHTS, HEK293 (AID 1566)
Details: HEK293 NOD2/NF-kB luciferase reporter, at 4 µM, active compounds read high

inhibition, active:
Cc1ccc(NC(=O)c2cc(C)n(-c3ccccc3)c2C)cc1 52%, Cc1sc2ncnc(NCCc3ccc(S(N)(=O)=O)cc3)c2c1C 55.7%, CCOc1ccc(OCc2ccc(C(=O)N/N=C(\C)c3ccccn3)cc2)cc1 76.9%, Cc1cc(/C=C2\Cc3ccccc3C2=O)c(C)n1-c1ccccc1 59.1%, O=C(CCl)N(c1ccccc1)C1CCCCC1 52.5%, COc1cc(CC(=O)Nc2nc(-c3ccc(F)c(F)c3)cs2)cc(OC)c1OC 58.7%, CCCc1nnc(NC(=O)CCC(=O)N2CCN(Cc3ccc(Cl)cc3)CC2)s1 53.2%, Cc1oc(-c2ccc(Cl)cc2)nc1CS(=O)CC(=O)NCCCN1CCN(Cc2ccccc2)CC1 (stereo not given) 61.5%, CCOC(=O)Cc1nnc2c(Nc3ccccc3F)nc3nonc3n12 55.4%, COCc1cc(C)nc(SCC(=O)Nc2cc(C(F)(F)F)ccc2N2CCOCC2)c1C#N 58.6%, CC(C)(C)c1ccc(C(=O)NC(=S)Nc2nc3c(s2)CCCC3)cc1 60.3%, C=CCn1c(C)cc(C2=NNC(=NCC)SC2)c1C 92.6%, O=C(CSc1ccc(Cl)cc1)N/N=C/c1ccc([N+](=O)[O-])o1 69.6%

inhibition, inactive:
CSc1nc(Oc2ccc3ccccc3c2)c2ccccc2n1 -0.5%, O=C(N/N=C/c1cc([N+](=O)[O-])ccc1O)C12CC3CC(CC(C3)C1)C2 15%, Cc1cc(C=C2C(=O)c3ccccc3C2=O)c(C)n1-c1ccc(Cl)cc1 19.2%, CC(=O)N1N=C(c2ccco2)CC1c1cccs1 (stereo not given) -8.2%, Cc1cc(C=C2C(=O)c3ccccc3C2=O)c(C)n1-c1ccccc1 5.9%, Cc1nn(-c2ccccc2)c(=O)c2ccccc12 -1.4%, O=C(Nc1ccncc1)c1c(F)c(F)c(F)c(F)c1F 8.8%, CN(C)CCNC(=S)NC1CCCCC1 8.6%, OCC[C@@H]1C[C@H](O)[C@@H](O)[C@]2(Cc3ccccc3CCO2)O1 -4.1%, COc1cc2c(cc1OC)C(COc1ccc(F)cc1)N(C(C)=O)CC2 (stereo not given) 2.4%, CSc1nsc(SCC(=O)NCc2ccccc2)n1 -5.3%, CCOc1ccc(/C=C2\SC(=S)NC2=O)cc1OC -106%, CCCCN1C(C)=CC(=C2C(=O)c3ccccc3C2=O)C=C1C -61.1%, Cc1ccc2c(COC(=O)c3c(C)noc3C)cc(=O)oc2c1 0.4%, COc1ccc(C(=O)N/N=C/c2c(CO)cnc(C)c2O)cc1 -27.8%, O=C(Nc1nncs1)C1COc2ccccc2O1 (stereo not given) -9%, Cc1ccc(/C=C/C(=O)Nn2cnnc2)cc1 5%, Cc1cc(C)c2c(N)c(C(=O)Nc3nccs3)sc2n1 -123%, CCOc1ccc(C(=O)CSCC(=O)O)cc1 6.2%, CC1CC(C)CN(c2ncnc3c2cnn3-c2ccc(Cl)cc2)C1 (stereo not given) 27.7%, CCOCCCNS(=O)(=O)c1ccc(NC(=O)c2ccccc2)cc1 11.3%, COc1ccc(NC(=O)c2cccc(OC(=S)N3CCOCC3)c2)cc1 18.5%, CN(C)CCNC(=O)c1cc2cc(Br)ccc2oc1=O -0.6%, CCN(CC)CCNC(=O)c1cccc(NC(=O)C(=O)c2ccccc2NC(C)=O)c1 3.6%, CCN=C1NN=C(c2cc(C)n(CCc3ccccc3)c2C)CS1 0.1%, CCOc1ccc(-n2c(N)c(-c3nc4ccccc4[nH]3)sc2=S)cc1 9.9%, CC(C)C(NC(=O)C(NC(=O)C1O[C@@H]2OC(C)(C)O[C@@H]2[C@H]2OC(C)(C)O[C@@H]12)C(C)C)C(=O)O (stereo not given in full) 20%, COc1cc(/C=C/C(=O)OCC(=O)NC2CC2)cc(S(=O)(=O)N2CCc3ccccc32)c1OC 15%, CCCCC(CC)CNC(=O)c1cc2ccccc2c(=O)o1 (stereo not given) 9.7%, COc1ccc(NC(=O)CN(c2ccc([N+](=O)[O-])cc2)S(=O)(=O)c2ccccc2)cc1 -17.8%, Cc1nc(N2CCN(c3ccccn3)CC2)c2c(C)c(C(=O)Nc3ccc(F)cc3F)sc2n1 3.4%, COc1ccc(CNCCNC(=O)c2nonc2N)cc1OC 11.4%, COc1ccc(N(CC(=O)N/N=C/c2ccc(N(C)C)cc2)S(=O)(=O)c2ccccc2)cc1 -57%, O=C(Nc1ccc(N2CCN(C(=O)c3ccccc3)CC2)cc1)c1ccc2c(c1)OCCO2 38.7%, Cn1ccnc1C(=O)c1ccc(S(=O)(=O)N2CCCC2)cc1 14.8%, O=C(NC1CCCCC1)C(c1ccc(O)cc1)N(C(=O)c1cnccn1)c1cccc(F)c1 (stereo not given) 3.4%, COC(=O)c1sccc1NC(=O)CSc1ccccc1NS(=O)(=O)c1ccc(Cl)cc1 28.6%, CCCCCCn1ccc(=N)cc1 40.3%, Cn1c(=O)oc2cc(S(=O)(=O)NCCC(=O)NC3CCCC3)ccc21 -0.1%, CC(C)(C)C(=O)C[n+]1cccc(C(N)=O)c1 12.8%, CCc1ccc(C(O)(C(C)C)C(CN2CCOCC2)c2ccccc2)cc1 (stereo not given) 0.6%, CN(C)N1C(N)=C(C#N)C(c2ccc(F)cc2)C2=C1CC(C)(C)CC2=O (stereo not given) -11.2%, Cc1ccc(/C=N/c2sc3c(c2C(N)=O)CCCC3)o1 -59.1%, COc1ccc(-c2nc3ccccc3s2)cc1 -217%, O=C(COc1ccc2c3c(c(=O)oc2c1)CCCC3)N[C@@H](Cc1ccccc1)C(=O)O 9.1%, CC1(C)Cc2c(sc(NC(=O)c3ccccc3)c2C(=O)O)CO1 -27.1%, CCSc1nsc(NC(=O)Nc2cccc(OC)c2)n1 17.5%, CC(=O)N[C@@H](C)c1nc2ccccc2n1CCCN1CCN(c2nc(-c3ccc(C)cc3)cs2)CC1 44.3%, S=C(NCc1cccnc1)Nc1cccc2ccccc12 -6.2%, CSc1nc(N)c2c(C)c(C)sc2n1 -1.2%, COc1ccc(-c2csc(/C(C#N)=C\c3ccc(OC)c([N+](=O)[O-])c3)n2)cc1 25.7%, O=C(Nc1nc2c(F)cc(F)cc2s1)c1ccccn1 38.3%, Cc1ccc(OCc2cc(C(=O)N3CCN(C)C[C@@H]3c3ccccc3)no2)cc1C -27.5%, CC1CCCN(c2ccc3nc4ccccc4c(=O)n3n2)C1 (stereo not given) 4.1%, Cc1cc(C2=NNC(=NC3CCCCC3)SC2)c(C)n1-c1c(C)n(C)n(-c2ccccc2)c1=O 2%, Cc1no[n+]([O-])c1COc1ccc(/C=N/n2nnnc2N)cc1 -31%, c1cc[n+](CCC[n+]2ccccc2)cc1 11.7%, COc1ccc(N2CC(C(=O)N3CCN(c4ccccc4OC)CC3)CC2=O)cc1 (stereo not given) 12.7%, Cc1ccc(CN2CCCN(C)CC2)c(C)c1 -3.4%, CCCCn1c(SCC(=O)N2CCC(C)CC2)nc2ccsc2c1=O -2.9%, CCCCNC1=CC(=O)C(=O)c2ccccc21 -26.1%, COCCN=C1NN=C(c2cc(C)n(CC3CCCO3)c2C)CS1 (stereo not given) 19.4%, Cc1cc(CN(C)C(=O)c2cc(COc3ccc4ncccc4c3)on2)on1 28.5%, Oc1ccc2ccccc2c1/C=N/c1nccs1 -2.7%, COC(=O)c1ccc(NC(=O)c2ccc3nsnc3c2)cc1 -7.1%, O=C(c1cccc(S(=O)(=O)N2CCCC2)c1)c1cccc(S(=O)(=O)N2CCCC2)c1 32.8%, NC(=O)CN1CCN(CCN2C(=O)c3cccc4cccc(c34)C2=O)CC1 1.7%, Cc1ccc(-n2nnc3c(=O)n(CC(=O)NCc4ccco4)cnc32)cc1 17.7%, O=C(O)c1cc(-c2ccc(N3CCOCC3)cc2)nn1-c1ccccc1Cl 3.2%, CCOC(=O)N1CCC(N2CCN(Cc3ccc(C)o3)C(CCO)C2)CC1 (stereo not given) 2.4%, O=C(Nc1c(-c2ccccc2)nc2ccccn12)c1ccccc1 3.9%, Clc1ccc2c(NCc3ccco3)ncnc2c1 18.8%, COc1ccc(Nc2cc(Nc3ccccc3)ncn2)cc1 -87%, COc1ccc(-c2nsc3c(N4CCCCC4)ncnc23)cc1 -13.3%, CC(SCc1ccccc1)C(=O)NC1CCCC1 (stereo not given) -2.5%, CCOc1ccc(C(=O)CCC(=O)O)cc1 16%, CCOC(=O)c1cccc(NC(=O)c2cc3ccccc3o2)c1 -97.4%, Cc1ccc(N2CC(C(=O)N3CCN(C(=O)c4ccco4)CC3)CC2=O)cc1 (stereo not given) 3.8%, CCN=C1NN=C(c2ccc(C)cc2)CS1 -71.4%, CC(C)CNC(=O)CN(c1ccccc1)S(=O)(=O)c1ccccc1[N+](=O)[O-] -10.6%, COc1ccc(N(C)C(=O)c2cnc(N3CCN(c4ncccn4)CC3)c3ccccc23)cc1 14.7%, CCCn1ncc(CN2CCCC(C(=O)c3cccc(OC(C)C)c3)C2)c1C (stereo not given) -35.2%, CN(C(=O)COc1ccccc1C(=O)NCCc1ccccc1)c1ccccc1 -25.8%, Cc1nc(SCc2ccc(F)cc2)c2oc3ccccc3c2n1 11.8%, CCOc1cccc(-c2nnc3sc(C4CCCCC4)nn23)c1 20.8%, COc1ccc(OC)c(Cc2nnc(CCC(=O)NCc3nc4ccccc4s3)o2)c1 5.2%, CCOC(=O)c1c(NC(=O)CSc2nc3ccccc3c(=O)n2-c2ccc(F)cc2)sc(C(C)=O)c1C -19.4%, Cc1nnsc1C(=O)NC1CCCc2c1cnn2-c1ccc(F)cc1F (stereo not given) 49.3%, COC(=O)[C@H](C)NC(=O)NC1CCCc2ccccc21 (stereo not given in full) 3.2%, Cc1nnc(SCc2nnc(-c3ccc(Cl)cc3)o2)n1-c1ccccc1 -2.6%, CC(C)C(c1nnnn1C1CCCCC1)N1CCOCC1 (stereo not given) 0.1%, Nc1c(NCc2ccccc2F)c(=O)[nH]c(=O)n1Cc1ccccc1 -4.5%
